Mot1-301 SUMO: yeast Mot1-301 growth rescue at high temperature, primary screen, SUMOylation pathway inhibitor project, S. cerevisiae, ATP luminescence, 38.5C; S. cerevisiae Mot1-301 growth rescue; percent above DMSO median, 100 means doubled; growth rescue, % at 18.8 µM; 320,000 tested, 1% active; AID 2716, 2010;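 active = every valid replicate shows activation above 250% relative to neutral control wells; inactive = the rest, any valid replicate at or below 250%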;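 note: OY570 slx delta 5 strain wells were the positive control but not used for scaling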
pCIP destab: p/CIP-EGFP fusion destabilizers, primary screen, fluorescence, F442A cells; Q05BA5; 16 h; decrease of EGFP signal, % at 10 µM; 290,000 tested, 0.01% active; AID 1984, 2009;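 active = EGFP signal decrease of at least 30% at 10 µM or well 3 SD below plate mean, unless failing retest; inactive = the rest, including hits failing retest or dose response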
HDAC3 inhib: HDAC3 deacetylase inhibitors, primary screen, biochemical, fluorescence, cell-free homogeneous. 320,000 tested, 0.15% active. inhibition, % at 8.3 µM. Histone deacetylase 3 (Homo sapiens), O15379. recombinant HDAC3, fluorogenic peptide/trypsin coupled. AID 2718, 2010; in the data active = inhibition above about 26%, passing the limit was not always enough
PvdQ acylase: P. aeruginosa PvdQ acylase inhibitors, primary screen, biochemical, fluorescence, plate reader and imaging, single point; PvdQ acylase [Pseudomonas aeruginosa LESB58]; purified PvdQ acylase; inhibition, % at 10 µM; 340,000 tested, 0.063% active; in the data active = inhibition above about 30%, passing the limit was not always enough;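 note: 0% = vehicle neutral wells and 100% = reference inhibitor wells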
PHOSPHO1 block: PubChem AID 1565; inhibition, % at 13.3 µM; recombinant PHOSPHO1, absorbance phosphatase assay; Phosphoethanolamine/phosphocholine phosphatase (Homo sapiens), Q8TCT1; 290,000 tested, 1.1% active; in the data active = inhibition above about 60%
GASC-1 inh: inhibitors of GASC-1 histone demethylase, primary screen, biochemical, fluorescence, DELFIA europium; Lysine-specific demethylase 4C (Homo sapiens), Q9H3R0; GST-JMJD2C(1-420) H3K9me3 demethylation; inhibition, % at 2.35 µM; 330,000 tested, 0.069% active; AID 2099, 2009;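 active = more than half of a compound's replicate wells show inhibition beyond 50%, single wells judged on their own value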;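 note: signal counts dimethyl H3K9 product captured on neutravidin plate; 0% = median of DMSO wells and 100% = 0.3 times that DMSO median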
Target sequence (Q9H3R0 1-420 limits assumed): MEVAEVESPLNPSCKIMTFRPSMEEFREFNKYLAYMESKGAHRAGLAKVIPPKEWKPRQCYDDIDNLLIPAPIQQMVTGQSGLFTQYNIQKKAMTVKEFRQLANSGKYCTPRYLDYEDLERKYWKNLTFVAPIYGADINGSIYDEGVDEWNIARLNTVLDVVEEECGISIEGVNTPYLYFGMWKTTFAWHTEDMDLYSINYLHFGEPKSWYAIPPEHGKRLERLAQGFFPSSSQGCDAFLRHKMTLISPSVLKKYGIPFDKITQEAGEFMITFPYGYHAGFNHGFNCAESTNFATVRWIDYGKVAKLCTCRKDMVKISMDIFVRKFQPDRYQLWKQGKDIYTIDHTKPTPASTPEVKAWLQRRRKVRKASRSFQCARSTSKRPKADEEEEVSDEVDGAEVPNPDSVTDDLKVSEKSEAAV
* marks the source's active call; other numbers are inactive results; x = not tested or not shown; + = active, no number. An excerpt weighted towards active compounds, which were near 2.2% of everything screened.

SMILES	Mot1-301 SUMO	pCIP destab	HDAC3 inhib	PvdQ acylase	PHOSPHO1 block	GASC-1 inh
O=C(CCl)c1ccc(Cc2ncc(C(F)(F)F)cc2Cl)s1	-12	4	2	14	77*	0
CC1CCN(C(=O)c2ccccc2SCC(=O)NCC2CCCCC2)CC1	-24	x	3	-11	x	2
CN1C(=O)c2cccc3c(S(=O)(=O)NCc4ccco4)ccc1c23	4	0	-5	-9	7	-6
COc1ccccc1Nc1nc(-c2sc(NC(=O)c3ccccc3)nc2C)cs1	-15	-9	6	-14	50	3
CC(OC(=O)C1CC1C)C(=O)Nc1ccc(Cl)cn1 (centres undefined)	x	x	x	9	x	x
COc1ccccc1-c1nnc2n1N=C(C)CS2	-12	-16	1	-6	74*	-3
Cc1ccc(-c2cc(-c3ccccc3)c3c(N)c(S(C)(=O)=O)sc3n2)cc1	3	1	-5	-5	82*	11
CCOC(=O)c1c(C)[nH]c(C(=O)COC(=O)c2cnccn2)c1C	0	x	-2	-9	x	0
NS(=O)(=O)c1ccc(NC(=O)COc2ccc(S(=O)(=O)N3CCCC3)cc2)cc1	342*	-6	-11	-6	39	5
CCn1c(=O)c(C(=O)Nc2ccsc2C(=O)OC)c(O)c2ccccc21	783*	8	-3	x	-12	1
COc1ccc(OC)c(CCNC(=O)C(C)n2nc(C)c3c(C)n(-c4ccccc4)nc3c2=O)c1 (centres undefined)	15	-10	0	-12	70*	8
Cc1ccc(-c2ccc(SCC(=O)NC3CCCC3)nn2)cc1	-10	-6	-1	7	38	-3
COc1ccc(CNC(=O)C(OC(=O)c2ccco2)c2ccc(F)cc2)cc1 (centres undefined)	-6	-7	2	-15	18	1
Nc1c2c(nc3sc4c(c13)CCCC4)-c1ccccc1CC2	14	-4	5	-3	24	0
CCc1ccc(C(=O)CSc2nc3cc(S(=O)(=O)N4CCOCC4)ccc3n2CC)cc1	3	0	7	-1	0	4
O=C(c1cncc(Br)c1)N1CCN(S(=O)(=O)c2ccc(Cl)cc2)CC1	306*	8	-2	-10	14	2
c1cncc(-c2nn3c(Cn4nnc5ccccc54)nnc3s2)c1	6	3	12	5	51	-1
O=C(CCn1cnnn1)N1CCCC(Nc2ccc(F)cc2)C1 (centres undefined)	-2	-14	-3	-6	41	x
COC(=O)C(CC(=O)c1ccc(Br)cc1)n1cccn1 (centres undefined)	19	-9	-7	0	14	-38
Cc1ccc(-c2cc(-c3ccc(C)cc3O)[nH]n2)cc1	17	-8	6	-14	x	-8
Cc1nc2ccccn2c1C(=O)N/N=C/c1ccccc1	-10	9	6	7	16	-1
CCc1nnc(NC(=O)c2cc(-c3ccccn3)nc3ccc(Br)cc23)s1	-15	-2	11	-14	72*	-5
CCOC(=O)N1CCC(NCc2c(C(=O)N(C)Cc3ccccc3)nc3ccccn23)CC1	1	6	2	9	-12	6
CN(NC(=O)c1ccco1)c1nc2ccccc2nc1C(F)(F)F	81	-4	1	-8	20	-12
Cn1ccnc1SCC(=O)Nc1ccc(Oc2ccccc2)cc1	x	-5	-5	4	84*	19
COc1ccc(C(=O)NCCS(=O)(=O)N2CCc3ccccc3C2)cc1	530*	x	-2	6	x	1
c1ccc(OCc2nnc3sc(-c4cccs4)nn23)cc1	0	4	4	2	61*	1
CC(=O)N1CCN(C(=S)c2ccc(N(C)C)cc2)CC1	-7	-7	9	-8	90*	0
COC(=O)c1ccc(CSc2nnc(Nc3ccc(OC)cc3)s2)o1	80	-3	4	-11	71*	0

Screening data from PubChem.
